Measured values taken from PubChem BioAssay AID720513 (Broad Institute, 2013).
About 480 (23%) of roughly 2,100 compounds were called active. Not shown: some 5% with an inconclusive outcome.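 The calls were made as follows: active = fitted curve reaches 40% activation at or below the top valid concentration, in every replicate test; inconclusive = replicate tests disagree on the call; inactive = the rest, including activity in the opposite direction.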 These entries were drawn from the full list. Where a call stands in place of a potency, no number is given. Potency and affinity values are given separately.

Assay: activators raising PGC1a acetylation in cells, dose response, cell-based, cherry-picked samples, set 6 (AID 720513);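 also: cells made to overexpress flag tagged PGC1a plus GCN5 acetyltransferase by viral infection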
Conditions: U2OS PGC1a acetylation AlphaLISA, overnight, 0 = neutral, -100 = inhibitor control; series mostly up to 19.5 µM

Q: Which outcome does the source give for `Cc1ccccc1NC(=O)Nc1ccccc1Br` here?
A: The outcome was “inactive”.

Q: For `Cc1ccc(C)c(NC(=O)c2nnn(Cc3ccccc3)c2N)c1`, which outcome is on record?
A: The outcome was “inactive”.

Q: With `CC(C)(C)c1ccc(CCC2OCC(C[N+]3(C)CCOCC3)O2)cc1` (stereo unspecified) as the molecule, how does the outcome read?
A: The outcome was “inactive”.

Q: Which outcome does the source give for `Clc1ccccc1CN1CCSCC1` here?
A: The outcome was “inactive”.

Q: With `COc1ccc(-c2cc(N)n(S(=O)(=O)c3c(F)c(F)c(F)c(F)c3F)n2)cc1OC` as the molecule, how does the outcome read?
A: Its outcome is “inactive”.

Q: For `O=C(CCSc1nnc(-c2ccc(O)cc2)o1)N1CCOCC1`, which outcome is on record?
A: The outcome was “inactive”.

Q: With `NNS(=O)(=O)c1ccc(Cc2ncc(C(F)(F)F)cc2Cl)s1` as the molecule, how does the outcome read?
A: The outcome was “inactive”.

Q: Which outcome does the source give for `O=S(=O)(c1ccccc1)c1ncc(C(F)(F)F)cc1Cl` here?
A: The outcome was “inactive”.

Q: With `CC(=O)N(c1cccc(C)c1)S(=O)(=O)c1ccc(Cl)cc1` as the molecule, how does the outcome read?
A: Its outcome is “inactive”.

Q: For `CC(C)NC(=O)N(C)C[C@H]1OCc2cnnn2CCCC(=O)N([C@@H](C)CO)C[C@H]1C`, which outcome is on record?
A: The outcome was “inactive”.

Q: Which outcome does the source give for `Oc1ccc(/C=N/Nc2nc(-c3ccc(Cl)cc3)cc(C(F)(F)F)n2)cc1` here?
A: The outcome was “inactive”.

Q: Which outcome does the source give for `CCOc1ccc(N(C(=O)Nc2ccccc2)C2=NCCC2)cc1` here?
A: The outcome was “inactive”.

Q: For `O=C(Cc1ccc(-n2cccc2)cc1)NCc1cccs1`, which outcome is on record?
A: Its outcome is “inactive”.

Q: For `Cn1cccc1C(=O)OCC(=O)Nc1ccc2c(c1)CCC2`, which outcome is on record?
A: Its outcome is “inactive”.

Q: With `CCOc1ccc(NS(=O)(=O)c2ccc3c(c2)oc(=O)n3C)cc1` as the molecule, how does the outcome read?
A: Its outcome is “inactive”.

Q: For `O=C(CCC1CCCCC1)NCc1cccs1`, which outcome is on record?
A: Its outcome is “inactive”.

Q: With `COc1cccc(OC)c1NC(=O)C1CCCN1C(=O)NCc1ccccc1` (stereo unspecified) as the molecule, how does the outcome read?
A: Its outcome is “inactive”.

Q: Which outcome does the source give for `COc1ccc(Cl)cc1NC(=O)CN1CCC(n2nnc3cc(C)ccc32)CC1` here?
A: Its outcome is “inactive”.

Q: With `O=C(OCc1ccccc1)N1CCC2CC1c1cc(-c3ccc(F)cc3)ccc12` (stereo unspecified) as the molecule, how does the outcome read?
A: Its outcome is “inactive”.

Q: Which outcome does the source give for `O=C(NCC[C@@H]1CC[C@H](NS(=O)(=O)c2ccccc2)[C@@H](CO)O1)c1ccccc1F` here?
A: The outcome was “inactive”.

Q: With `CCOC(=O)C1CCCN(C(=O)CSc2ccc(Br)cc2)C1` (stereo unspecified) as the molecule, how does the outcome read?
A: Its outcome is “inactive”.

Q: For `CCCNC(=O)Nc1ccc2c(c1)C(=O)N(C)C[C@H](OC)[C@H](C)CN(CC1CCCC1)[C@@H](C)CO2`, which outcome is on record?
A: The outcome was “inactive”.

Q: For `O=C(Cc1ccccn1)N[C@H]1CC[C@H](CCn2cc(-c3ccccc3)nn2)O[C@@H]1CO`, which outcome is on record?
A: Its outcome is “inactive”.

Q: Which outcome does the source give for `CCNC(=O)C1(C)CCCN1Cc1ccccc1Cl` (stereo unspecified) here?
A: Its outcome is “inactive”.

Q: With `N#CC(C#N)=c1ccc2c(c1)NC1(CCCCC1)N=2` as the molecule, how does the outcome read?
A: Its outcome is “inactive”.

Q: For `O=C(c1ccco1)N(Cc1ccc([N+](=O)[O-])cc1)c1ccc(Br)cc1`, which outcome is on record?
A: Its outcome is “inactive”.

Q: For `C#CCN(C[C@@H]1[C@@H](OC(=O)NCC2CCCCC2)[C@@H](OC(=O)NCC2CCCCC2)Cn2c(=O)ccc(=O)n21)S(=O)(=O)c1ccc(C)cc1`, which outcome is on record?
A: Its outcome is “inactive”.

Q: For `COc1ccc(OCCCC(=O)OCC(=O)Nc2c(C)nn(-c3ccccc3)c2C)cc1`, which outcome is on record?
A: Its outcome is “inactive”.

Q: For `O=C(C[C@@H]1C=C[C@@H](NC(=O)Nc2ccc(C(F)(F)F)cc2)[C@H](CO)O1)NCc1ccccn1`, which outcome is on record?
A: Its outcome is “inactive”.

Q: With `C[C@@H]1CN([C@@H](C)CO)C(=O)CCCn2nncc2CO[C@@H]1CN(C)C(=O)NC1CCCCC1` as the molecule, how does the outcome read?
A: Its outcome is “inactive”.

Q: Which outcome does the source give for `Cc1cc(C)c(C(=O)/C=C/c2ccc(C(C)C)cc2)c(=O)[nH]1` here?
A: Its outcome is “inactive”.

Q: For `C[C@H]1CN([C@@H](C)CO)S(=O)(=O)c2ccc(C3=CCCC3)cc2O[C@H]1CN(C)Cc1cncnc1`, which outcome is on record?
A: Its outcome is “inactive”.

Q: For `O=S(=O)(Nc1cc(Sc2ncn[nH]2)c(O)c2ccccc12)c1ccccc1`, which outcome is on record?
A: Its outcome is “inactive”.

Q: With `COc1ccc(NC(=O)N[C@@H]2CC[C@H](CCn3cc(-c4ccccc4F)nn3)O[C@@H]2CO)cc1` as the molecule, how does the outcome read?
A: Its outcome is “inactive”.

Q: For `Cc1ccc(NC(=O)Cn2ncc(Cl)c(Cl)c2=O)cc1S(=O)(=O)N1CCCCC1`, which outcome is on record?
A: Its outcome is “inactive”.

Q: Which outcome does the source give for `O=C(Cn1ncc(Cl)c(Cl)c1=O)c1ccc(Cl)cc1` here?
A: The outcome was “inactive”.

Q: Which outcome does the source give for `O=C(Cn1ncc(Cl)c(Cl)c1=O)N1CCN(S(=O)(=O)c2ccc3ccccc3c2)CC1` here?
A: Its outcome is “inactive”.

Q: For `O=C(Cn1ncc(Cl)c(Cl)c1=O)c1ccc2c(c1)OCCO2`, which outcome is on record?
A: Its outcome is “inactive”.

Q: For `C[C@H](CO)N1C[C@H](C)[C@@H](CN(C)Cc2cccnc2)Oc2cc(C#CC3CCCCC3)ccc2S1(=O)=O`, which outcome is on record?
A: Its outcome is “inactive”.

Q: With `Cc1noc(C)c1NC(=O)N(C)C[C@@H]1Oc2ccc(NS(=O)(=O)c3cn(C)cn3)cc2C(=O)N([C@@H](C)CO)C[C@@H]1C` as the molecule, how does the outcome read?
A: Its outcome is “inactive”.

Q: With `CN=C1c2cc3cc(OC)ccc3n2CCN1Cc1ccccc1` as the molecule, how does the outcome read?
A: The outcome was “inactive”.

Q: Which outcome does the source give for `Cc1cc(N2CCN(C)CC2)nc(=S)[nH]1` here?
A: Its outcome is “inactive”.

Q: For `COc1cc(OC)cc(C(=O)N[C@H](C(=O)OCC(=O)NC(=O)NC(C)(C)C)C(C)C)c1`, which outcome is on record?
A: Its outcome is “inactive”.

Q: Which outcome does the source give for `OC[C@H]1[C@@H](c2ccc(C#CC3CCCC3)cc2)[C@@H]2CN(CCC(F)(F)F)CCCCN12` here?
A: Its outcome is “inactive”.

Q: Which outcome does the source give for `N#C[C@@H]1[C@H](c2ccccc2C2=CCCCC2)[C@H](CO)N1C(=O)Cc1ccncc1` here?
A: Its outcome is “inactive”.

Q: With `NC(=O)c1oc2ccccc2c1NC(=O)C1CC(=O)N(c2ccccc2)C1` (stereo unspecified) as the molecule, how does the outcome read?
A: Its outcome is “inactive”.
